The text below walks through data of PubChem BioAssay (NCATS).

Assay [1] addresses Ubiquitin carboxyl-terminal hydrolase 2 (Homo sapiens) (UniProt O75604). The experiment in a line: qHTS Validation Assay for Inhibitors of Ubiquitin-specific Protease USP2a Using CHOP2 as the Reporter (AID 463106). Put shortly:
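Fluorescence read-out at Ex 485nm/Em 531nm after 60min RT, following addition of 25nM Ub-CHOP2 plus 25nM reporter substrate to USP2 core (10nM) pretreated 30min with compound. Data normalized to NEM full inhibition; concentration-response curves fitted.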
For orientation: In qHTS, concentration-response curves come from the screen itself.

The target of assay [2] is DNA polymerase III PolC-type (Bacillus subtilis (strain 168)) (UniProt P13267). The experiment in a line: qHTS Validation Assay for the Inhibitors of DNA Replication in Gram-Positive Bacteria (AID 485295).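 Also: reconstituted holoenzyme with PolC plus beta clamp SSB and primase; PicoGreen fluorescence of double-stranded DNA made on primed circular M13 template; series mostly up to about 57 µM.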 The essentials: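 First, compound is mixed with the reconstituted replication complex and held at room temperature. Next, circular single-stranded M13Gori with nucleotides starts synthesis. Finally, PicoGreen in EDTA halts the reaction and stains double-stranded product for fluorescence reading.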
Chain of DNA polymerase III PolC-type (Bacillus subtilis (strain 168)) (P13267 whole entry, looked up): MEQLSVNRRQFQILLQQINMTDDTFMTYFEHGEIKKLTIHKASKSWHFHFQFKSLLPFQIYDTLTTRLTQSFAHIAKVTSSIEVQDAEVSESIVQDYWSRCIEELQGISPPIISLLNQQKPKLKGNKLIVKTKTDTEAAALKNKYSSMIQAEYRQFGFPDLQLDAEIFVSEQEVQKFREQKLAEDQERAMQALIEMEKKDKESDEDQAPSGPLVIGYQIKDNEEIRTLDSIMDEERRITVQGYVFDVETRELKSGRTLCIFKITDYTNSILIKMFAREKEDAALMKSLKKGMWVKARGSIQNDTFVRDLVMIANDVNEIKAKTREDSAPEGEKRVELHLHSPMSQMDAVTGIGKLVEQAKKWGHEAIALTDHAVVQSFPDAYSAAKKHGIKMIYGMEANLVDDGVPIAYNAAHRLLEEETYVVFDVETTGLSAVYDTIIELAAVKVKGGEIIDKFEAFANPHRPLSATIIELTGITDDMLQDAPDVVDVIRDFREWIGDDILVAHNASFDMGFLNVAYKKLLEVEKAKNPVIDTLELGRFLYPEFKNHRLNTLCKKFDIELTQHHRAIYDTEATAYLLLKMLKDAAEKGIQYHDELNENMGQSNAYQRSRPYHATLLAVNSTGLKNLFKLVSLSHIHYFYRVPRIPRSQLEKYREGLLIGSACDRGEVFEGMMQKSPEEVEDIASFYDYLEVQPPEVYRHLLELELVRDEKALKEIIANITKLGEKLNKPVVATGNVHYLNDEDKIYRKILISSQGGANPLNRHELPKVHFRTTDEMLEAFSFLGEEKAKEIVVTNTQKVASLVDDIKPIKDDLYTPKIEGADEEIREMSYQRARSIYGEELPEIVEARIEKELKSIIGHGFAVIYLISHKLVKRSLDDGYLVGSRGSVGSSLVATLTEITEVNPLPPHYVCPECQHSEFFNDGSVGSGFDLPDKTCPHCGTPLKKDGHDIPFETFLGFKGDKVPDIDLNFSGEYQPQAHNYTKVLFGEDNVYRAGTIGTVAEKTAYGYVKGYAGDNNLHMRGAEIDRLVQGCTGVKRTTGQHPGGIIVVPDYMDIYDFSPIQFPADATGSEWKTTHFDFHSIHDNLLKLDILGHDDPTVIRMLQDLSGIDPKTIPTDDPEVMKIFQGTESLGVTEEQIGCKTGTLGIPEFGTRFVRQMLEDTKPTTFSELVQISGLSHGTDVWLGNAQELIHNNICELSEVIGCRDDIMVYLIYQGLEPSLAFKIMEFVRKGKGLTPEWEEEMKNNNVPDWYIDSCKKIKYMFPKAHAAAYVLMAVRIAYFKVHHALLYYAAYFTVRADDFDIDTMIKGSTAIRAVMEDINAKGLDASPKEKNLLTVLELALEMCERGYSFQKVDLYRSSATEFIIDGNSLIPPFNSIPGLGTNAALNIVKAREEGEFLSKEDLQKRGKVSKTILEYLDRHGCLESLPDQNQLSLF

Assay [3] deals with Tumor susceptibility gene 101 protein (Homo sapiens) (UniProt Q99816). The experiment in a line: qHTS Validation Assay for Iinhibitors of HIV-1 Budding by Blocking the Interaction of PTAP/TSG101 (AID 485342; calls by dose curve). The essentials: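 Binding of a FITC-tagged PTAP-motif peptide (50 nM) to the Tsg101 binding domain (10 uM) is monitored by fluorescence polarization. Compounds are pin-delivered before peptide addition, and incubation runs 20 min at room temperature.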

Assay [4] concerns the target Beta-2 adrenergic receptor (Homo sapiens) (UniProt P07550). The experiment in a line: qHTS validation assay of beta-arrestin-biased ligands of beta2-adrenergic receptor (AID 485366). Put shortly:
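Screening used a titration range of up to 46 microM in a beta-arrestin recruitment Tango luciferase assay. Cells in 1% FBS medium were treated 18 hr at 37 degrees C, and luminescence was normalized to %Activity.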

The target of assay [5] is ATP-dependent 6-phosphofructokinase (Trypanosoma brucei brucei) (UniProt O15648). The experiment in a line: qHTS Validation Assay to Find Inhibitors of T. brucei phosphofructokinase (AID 485368). The note with it: outcome: dose series up to 57.5 µM. Put shortly:
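PFK-generated ADP was measured after 45 min at room temperature using ADP-Glo. The reaction contained 0.5 mM F6P and 0.1 mM ATP.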

Assay [6] has as its target Thioredoxin reductase 1, cytoplasmic (Rattus norvegicus) (UniProt O89049). The experiment in a line: qHTS Assay for Substrates of Mammalian Selenoprotein Thioredoxin Reductase 1 (TrxR1) (AID 488772).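 Also: series mostly up to about 57 µM; a drop in NADPH fluorescence below the no-compound background marks a TrxR1 substrate.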 Put shortly: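 In this dual-purpose format, potential substrates are identified from the first fluorescence read after selenite addition, not from the 8-minute delta. Rat enzyme is preincubated with NADPH and then with compound at ~22 deg C.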

The target is the same in assay [7]. The experiment in a line: qHTS Assay for Inhibitors of Mammalian Selenoprotein Thioredoxin Reductase 1 (TrxR1) (AID 488773).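 Also: drop in NADPH fluorescence over an 8 min run after selenite addition; series mostly up to about 57 µM; nearly all actives have a fitted effect of over 40% in size.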 The note with it: Potency: inhibition. Put shortly:
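Inhibition is scored from the loss of NADPH fluorescence between first and last reads of an 8-min kinetic run. Selenite (400 uM) was the substrate, added after 15 min compound preincubation at room temperature.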

Assay [8] addresses Flap endonuclease 1 (Homo sapiens) (UniProt P39748). The experiment in a line: qHTS Validation Assay for the Inhibitors of Human Flap endonuclease 1 (FEN1) (AID 488816). Put shortly: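 Enzyme reagent 10 nM; cpds pinned; 15 min RT preinc.; substrate 50 nM final; reads t=0 and 15 min; no-enzyme buffer wells as neg. control; normalized data, 4-parameter Hill fit.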
For assay [9], the target named is M-phase phosphoprotein 8 (Homo sapiens) (UniProt Q99549). The experiment in a line: qHTS Validation Assay for Inhibitors for MPP8 Chromodomain Interactions with Methylated Histone Tails (AID 488949).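 Also: 50 nM MPP8 with 50 nM peptide preformed then compounds added for 30 min; AlphaScreen signal from MPP8 chromodomain bound to biotinylated H3K9me3 peptide; top concentration of the series differs between compounds; nearly all actives have a fitted effect of over 55% in size.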 Put shortly: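 50 nM MPP8 + 50 nM b-H3K9me3 peptide, PBS pH 7.4/0.01% Tween-20, 30 min RT; + cpd 30 min RT; + AlphaScreen donor/Ni-chelate acceptor beads 10 ug/mL final, 30 min dark; luminescence read.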

The target of assay [10] is Chromobox protein homolog 1 (Homo sapiens) (UniProt P83916). The experiment in a line: qHTS Validation Assay for Inhibitors of HP1-beta Chromodomain Interactions with Methylated Histone Tails (AID 488953). Also: nearly all actives have a fitted effect of over 50% in size. Also: potency is read from the fitted curve at half-maximal effect. The essentials: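 AlphaScreen proximity readout: streptavidin donor and Ni-chelate acceptor beads, 10 ug/mL final, 30 min dark, RT. Complex of 50 nM HP1-beta and 50 nM b-H3(1-18)K9me3 formed 30 min, then compound-treated 30 min; PBS pH 7.4/0.01% Tween-20.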

The target in assay [11] is Methanococcus maripaludis chaperonin (MmCpn) (UniProt Q6LX38). The experiment in a line: High-Throughput Screening for Modulators of Cytosolic Chaperonin Activity: MmCpn Primary Screen (AID 488978).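 Also: 50 nM MmCpn enzyme hydrolysing 30 µM ATP at 37 °C.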 Put shortly: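 Steps: chaperonin 50 nM final; add compound, 5 min RT; start with ATP, 30 uM final; hold 10 min at 37C; add ADP Transcreener HTRF reagent, 5 min; read ex 320, em 590 and 665 nm.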
Chain of Methanococcus maripaludis chaperonin (MmCpn) (Q6LX38 1-543): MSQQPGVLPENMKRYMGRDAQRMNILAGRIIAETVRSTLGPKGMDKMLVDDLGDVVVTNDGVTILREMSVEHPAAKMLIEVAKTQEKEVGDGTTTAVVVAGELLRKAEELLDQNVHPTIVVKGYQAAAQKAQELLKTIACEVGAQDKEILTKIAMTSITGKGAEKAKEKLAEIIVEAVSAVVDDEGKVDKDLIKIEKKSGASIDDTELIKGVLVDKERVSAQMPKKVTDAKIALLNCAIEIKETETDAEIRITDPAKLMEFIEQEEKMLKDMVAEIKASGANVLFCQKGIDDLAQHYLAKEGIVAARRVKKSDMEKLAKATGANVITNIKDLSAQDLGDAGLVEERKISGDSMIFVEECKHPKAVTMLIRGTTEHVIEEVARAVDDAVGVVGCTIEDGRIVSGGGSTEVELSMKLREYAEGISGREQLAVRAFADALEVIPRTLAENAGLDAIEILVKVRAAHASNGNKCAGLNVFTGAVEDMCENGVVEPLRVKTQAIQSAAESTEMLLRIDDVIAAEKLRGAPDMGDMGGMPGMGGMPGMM

Assay [12] deals with Transient receptor potential cation channel subfamily V member 1 (Homo sapiens) (UniProt Q8NER1). The experiment in a line: HTS Assay for Compounds that Act as Enhancers of the Vanilloid Receptor 1 (AID 488979). The essentials: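 TRPV1 cells loaded with Fluo-8 calcium dye; compound added and Ca2+ signal (ex 480/em 520 nm) followed 3 min, then capsaicin at EC20 added and read 2 more min to detect enhancement.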
Chain of Transient receptor potential cation channel subfamily V member 1 (Homo sapiens) (Q8NER1 whole entry, looked up): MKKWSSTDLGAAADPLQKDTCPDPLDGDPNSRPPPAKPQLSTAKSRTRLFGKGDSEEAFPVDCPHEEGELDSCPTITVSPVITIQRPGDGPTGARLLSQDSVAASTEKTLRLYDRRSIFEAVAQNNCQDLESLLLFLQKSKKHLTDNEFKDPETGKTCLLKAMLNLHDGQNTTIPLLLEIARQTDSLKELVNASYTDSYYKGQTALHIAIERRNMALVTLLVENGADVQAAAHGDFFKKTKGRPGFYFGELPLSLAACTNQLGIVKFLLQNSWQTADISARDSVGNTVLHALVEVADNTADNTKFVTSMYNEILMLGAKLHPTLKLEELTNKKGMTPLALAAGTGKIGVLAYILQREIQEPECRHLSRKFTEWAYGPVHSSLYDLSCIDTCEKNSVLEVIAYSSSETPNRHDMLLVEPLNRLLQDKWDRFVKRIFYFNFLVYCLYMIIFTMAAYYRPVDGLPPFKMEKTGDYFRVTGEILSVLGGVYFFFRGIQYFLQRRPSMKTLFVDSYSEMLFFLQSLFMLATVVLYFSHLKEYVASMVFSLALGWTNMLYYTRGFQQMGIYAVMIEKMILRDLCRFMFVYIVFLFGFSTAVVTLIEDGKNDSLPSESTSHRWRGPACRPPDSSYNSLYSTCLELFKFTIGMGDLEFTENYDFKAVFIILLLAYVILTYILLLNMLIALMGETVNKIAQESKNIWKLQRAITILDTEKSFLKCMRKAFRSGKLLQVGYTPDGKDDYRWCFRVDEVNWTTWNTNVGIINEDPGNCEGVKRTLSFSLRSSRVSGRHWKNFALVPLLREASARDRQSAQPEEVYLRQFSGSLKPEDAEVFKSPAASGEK

The target of assay [13] is Thyrotropin receptor (Homo sapiens) (UniProt P16473). The experiment in a line: qHTS Assay for Antagonists of the Thyroid Stimulating Hormone Receptor (AID 488980). Also: series mostly up to about 58 µM. The essentials:
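Readout is cAMP by HTRF competition between cellular cAMP and cAMP-d2 for a cryptate-labelled antibody. Antagonism was assessed in TSHR-transfected HEK293 cells stimulated with 4 nM TSH (EC80, final) in the presence of RO 20-1724.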

Assay [14] has as its target D(1A) dopamine receptor (Homo sapiens) (UniProt P21728). The experiment in a line: HTS Assay for Allosteric Agonists of the Human D1 Dopamine Receptor: Primary Screen for Agonists (AID 488981). Put shortly:
(§1)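 Tetracycline-induced HEK293 Trex D1 cells with forced coupling to calcium, loaded with no-wash calcium dye; kinetic fluorescence read 180 s after compound addition for agonism, then a further 180 s after an EC20 dopamine challenge for potentiation.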

The target is the same in assay [15]. The experiment in a line: HTS Assay for Allosteric Agonists of the Human D1 Dopamine Receptor: Primary Screen for Potentiators (AID 488982). Also: potency is read from the fitted curve at half-maximal effect. Put shortly: as §1
The target is the same in assay [16]. The experiment in a line: HTS Assay for Allosteric Agonists of the Human D1 Dopamine Receptor: Primary Screen for Antagonists (AID 488983).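 Also: calcium flux response to an EC80 dopamine challenge measured with no-wash dye; nearly all actives have a fitted effect of over 65% in size.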 Also: potency is read from the fitted curve at half-maximal effect. The essentials: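 Calcium flux readout, no-wash dye, inducible HEK293 T-REx D1 line (force-coupled). Compound added after 10 s baseline, 180 s kinetic read; then dopamine at EC80, further 180 s read.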
The target of assay [17] is ATP-dependent 6-phosphofructokinase (Trypanosoma brucei brucei) (UniProt O15648). The experiment in a line: qHTS Assay to Find Inhibitors of T. brucei phosphofructokinase: hit validation (AID 492961).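 Also: luminescence reports ADP formed as PFK phosphorylates fructose-6-phosphate with ATP; series mostly up to about 51 µM.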 Put shortly:
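Inhibition of parasite PFK is measured as reduced ADP formation, quantified via luciferase after ATP depletion. Assay used 0.1 mM ATP, 0.5 mM F6P, 1.25 nM enzyme, 45 min incubation.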

Assay [18] is described as follows: Quantitative high throughput screen for delayed death inhibitors of the malarial parasite plastid, 96 hour incubation (AID 488745).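 Also: luciferase-expressing P. falciparum in erythrocytes at 2% hematocrit and 0.1% parasitemia; series mostly up to about 29 µM; nearly all actives have a fitted effect of over 70% in size.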 The essentials:
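Luciferase-expressing P. falciparum, infected RBCs 2% Hct/0.1% parasitemia (final); 96 h cpd exposure, 37 C, 5% CO2; RPMI 1640 + 0.5% Albumax, bicarbonate, gentamycin. Readout: luminescence loss = growth inhibition.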

Assay [19] in a line: Quantitative high throughput screen for delayed death inhibitors of the malarial parasite plastid, 48 hour incubation (AID 488752). Also: nearly all actives have a fitted effect of over 65% in size. The essentials: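 Luciferase-expressing P. falciparum in RBCs, 2% Hct, 0.1% parasitemia final; RPMI 1640 + 0.5% Albumax; 48 h, 37 C, 5% CO2; luminescence readout, signal drop = growth inhibition.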
A short description of assay [20]: qHTS Validation Assay to Find Inhibitors of Chronic Active B-Cell Receptor Signaling (AID 485345; active = well fitted curve in the direction sought with a large enough effect in the main read-out, with a control signal flat, not every such curve was filed as active). Put shortly:
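TMD8 ABC-DLBCL cells stably carrying doxycycline-inducible IkappaBalpha–green luciferase fusion plus unfused red luciferase; compounds 46 uM to 3 nM, 4 h at 37C with doxycycline. Corrected green/red luminescence ratio normalized to 10 uM MG-132 and basal cell wells; curves fitted.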

Records with an inconclusive call do not appear. Activity calls are given as the source filed them. Unless noted, calls follow the shape of the dose curve; as a rule, active = well fitted curve in the direction sought with a large enough effect; inconclusive = small, poorly fitted or top-dose-only effect, or another doubt; inactive = no such curve, though single readings can be large; an effect the other way counts as inactive or inconclusive.

Chain of Beta-2 adrenergic receptor (Homo sapiens) (P07550 whole entry, looked up): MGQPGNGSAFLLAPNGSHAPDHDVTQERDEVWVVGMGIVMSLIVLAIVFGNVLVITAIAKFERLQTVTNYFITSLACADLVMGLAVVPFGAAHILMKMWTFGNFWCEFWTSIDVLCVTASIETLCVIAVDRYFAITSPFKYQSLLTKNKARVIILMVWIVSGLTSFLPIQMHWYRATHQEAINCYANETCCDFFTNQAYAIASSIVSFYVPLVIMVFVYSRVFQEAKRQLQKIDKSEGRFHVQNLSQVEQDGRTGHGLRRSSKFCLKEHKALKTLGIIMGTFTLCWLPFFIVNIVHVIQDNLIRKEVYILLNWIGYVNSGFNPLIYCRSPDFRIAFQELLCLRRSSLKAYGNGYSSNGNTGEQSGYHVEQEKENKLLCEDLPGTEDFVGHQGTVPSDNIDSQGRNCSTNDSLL
Chain of Thioredoxin reductase 1, cytoplasmic (Rattus norvegicus) (O89049 whole entry, looked up): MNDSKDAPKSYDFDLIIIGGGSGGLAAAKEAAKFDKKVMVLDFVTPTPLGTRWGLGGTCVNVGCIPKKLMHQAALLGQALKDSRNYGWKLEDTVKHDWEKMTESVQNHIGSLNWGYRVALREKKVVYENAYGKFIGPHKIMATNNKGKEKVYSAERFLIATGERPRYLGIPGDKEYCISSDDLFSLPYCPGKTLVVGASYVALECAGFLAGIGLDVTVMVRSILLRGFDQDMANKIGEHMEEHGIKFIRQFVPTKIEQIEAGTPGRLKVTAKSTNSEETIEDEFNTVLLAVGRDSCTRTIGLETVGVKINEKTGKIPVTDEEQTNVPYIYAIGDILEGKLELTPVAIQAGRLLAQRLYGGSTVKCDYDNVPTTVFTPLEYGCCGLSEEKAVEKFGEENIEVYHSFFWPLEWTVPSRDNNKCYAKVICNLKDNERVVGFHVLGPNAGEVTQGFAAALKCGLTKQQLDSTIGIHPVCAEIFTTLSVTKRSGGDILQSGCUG
Chain of ATP-dependent 6-phosphofructokinase (Trypanosoma brucei brucei) (O15648 whole entry, looked up): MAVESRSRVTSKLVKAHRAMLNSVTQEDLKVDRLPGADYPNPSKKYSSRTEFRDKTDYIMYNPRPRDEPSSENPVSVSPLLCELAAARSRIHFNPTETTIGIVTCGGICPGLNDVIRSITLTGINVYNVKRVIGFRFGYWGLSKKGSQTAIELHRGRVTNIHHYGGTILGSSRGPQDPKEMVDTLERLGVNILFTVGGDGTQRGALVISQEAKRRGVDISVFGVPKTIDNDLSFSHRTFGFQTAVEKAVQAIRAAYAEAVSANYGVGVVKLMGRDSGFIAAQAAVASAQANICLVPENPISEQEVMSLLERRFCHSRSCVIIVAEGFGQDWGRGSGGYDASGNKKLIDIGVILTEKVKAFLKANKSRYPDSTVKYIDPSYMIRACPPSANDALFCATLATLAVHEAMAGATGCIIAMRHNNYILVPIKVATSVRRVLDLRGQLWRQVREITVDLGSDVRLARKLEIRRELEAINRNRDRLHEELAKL
Chain of Thyrotropin receptor (Homo sapiens) (P16473 whole entry, looked up): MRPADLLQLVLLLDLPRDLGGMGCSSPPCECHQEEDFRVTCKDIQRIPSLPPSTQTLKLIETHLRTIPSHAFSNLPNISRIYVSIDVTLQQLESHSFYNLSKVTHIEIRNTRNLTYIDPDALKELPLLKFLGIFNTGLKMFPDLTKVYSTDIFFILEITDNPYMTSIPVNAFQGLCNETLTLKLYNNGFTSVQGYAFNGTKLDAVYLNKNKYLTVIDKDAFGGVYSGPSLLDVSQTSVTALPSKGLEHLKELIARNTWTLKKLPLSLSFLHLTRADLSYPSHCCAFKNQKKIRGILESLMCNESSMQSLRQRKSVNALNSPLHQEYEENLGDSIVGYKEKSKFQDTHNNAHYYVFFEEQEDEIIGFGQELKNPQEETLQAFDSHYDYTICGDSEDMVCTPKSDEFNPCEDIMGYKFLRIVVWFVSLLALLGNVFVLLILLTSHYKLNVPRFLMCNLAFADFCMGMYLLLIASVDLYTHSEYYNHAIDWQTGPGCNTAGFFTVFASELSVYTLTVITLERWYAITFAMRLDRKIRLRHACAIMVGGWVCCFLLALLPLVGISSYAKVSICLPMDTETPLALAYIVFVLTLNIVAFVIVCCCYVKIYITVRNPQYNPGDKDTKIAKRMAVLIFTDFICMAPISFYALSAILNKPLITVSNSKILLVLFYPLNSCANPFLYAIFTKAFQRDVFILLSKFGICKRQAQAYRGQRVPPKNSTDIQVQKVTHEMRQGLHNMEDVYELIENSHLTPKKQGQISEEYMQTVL

As for `Cc1oncc1C(=O)Nc1ccc(C(F)(F)F)cc1`, the call in assay [1], in assay [3], in assay [4], in assay [5], in [6] and in assay [11] was inactive. Also, the result in assay [12], in assay [13] and in assay [17] was inactive. Moreover, the Potency result in [2], in assay [7], in [8], in assay [9], in assay [10] and in assay [14] was “inactive” throughout. The Potency result in assay [15] and in assay [16] was “inactive” in each case.
Regarding `CCc1ccc(CCOc2ccc(CC3SC(=O)NC3=O)cc2)nc1` (stereo unspecified), in [17], the outcome was inactive.
For `C#Cc1cccc(Nc2ncnc3cc(OCCOC)c(OCCOC)cc23)c1`, the molecule was classed as inactive in assay [17].
As to `Nc1nc2ccc(OC(F)(F)F)cc2s1`, the molecule was classed as inactive in assay [1], in assay [3], in [4], in assay [5], in assay [6] and in assay [11]. Moreover, the result in assay [12] and in assay [13] was inactive. Besides, the Potency result in assay [2], in assay [7], in assay [8], in [9], in assay [10] and in assay [14] was “inactive” in each case. Further, the Potency result in [15] and in assay [16] was “inactive” throughout.
Consider `CCCc1nn(C)c2c(=O)[nH]c(-c3cc(S(=O)(=O)N4CCN(C)CC4)ccc3OCC)nc12`, for which the result in assay [17] was inactive.
Turning to `O=c1n(CCCN2CCN(c3cccc(Cl)c3)CC2)nc2ccccn12`, the molecule was called inactive in assay [1], in [3], in [4], in assay [6], in [11] and in assay [12]. The molecule was called inactive in assay [13] and in assay [17]. The Potency entry in [2], in [18], in assay [19], in assay [7], in assay [8] and in assay [9] was “inactive” each time. Further, the Potency result in [10], in assay [14] and in assay [15] was “inactive” throughout. The Potency in [16] is 11.2 µM (active).
Consider `Oc1ccc(C2CNCCc3c2cc(O)c(O)c3Cl)cc1` (stereo unspecified), for which the result in assay [1], in assay [3], in assay [20], in assay [4], in assay [6] and in assay [11] was inactive. In addition, the outcome in assay [12] and in [13] was inactive. Also, the Potency entry in assay [9] and in assay [15] was “inactive” throughout. In addition, the Potency in [10] is 0.0067 µM (active).
Take `N#Cc1ccc(C(c2ccc(C#N)cc2)n2cncn2)cc1`: the outcome in assay [17] was inactive.
For `CCCc1nc2c(C)cc(-c3nc4ccccc4n3C)cc2n1Cc1ccc(-c2ccccc2C(=O)O)cc1`, the molecule was classed as inactive in assay [17].
As to `CCOC(=O)C1=C[C@]2(CC)CCCN3CCc4c(n1c1ccccc41)[C@@H]32`, the outcome in assay [1], in assay [3], in assay [4], in assay [5], in [6] and in assay [11] was inactive. Besides, the result in [12] and in assay [13] was inactive. Besides, the Potency entry in [2], in assay [7], in assay [8], in assay [9] and in [14] was “inactive” throughout. Moreover, in assay [15], the Potency is 3.26 µM (active).
